This assay relates to Plasmodium falciparum NF54 stage V gametocytes. As to the kind of experiment: viability index relative to DMSO control (fraction); higher = less gametocyte killing. Conditions: 2.5 µM, incubation time: 72 h. Summed up:
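Gametocytes (P. falciparum NF54, stage V) were treated with compound at 2.5 µM for 72 hr at 37°C in low oxygen, in serum-free medium at 0.75% gametocytemia and 1.25% hematocrit. Counts of 20–70 µm2 red particles, taken from one field per well after MitoTracker Red CMXRos with saponin, were divided by the plate mean of solvent-only wells. This ratio is the viability index.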

Where [1] appears, read: library set: Broad Institute DOS.

± gives the uncertainty stated by the source. Over roughly 9,900 compounds, “viability index relative to DMSO control” has its median near 1; the lowest 2% begin near 0.85. Many of the other results were omitted from the sample, so the lowest values are more common in it than they were.

Turning to `C/C=C/c1ccc2c(c1)[C@@H]1[C@@H](CCN1C(=O)C1CCCC1)[C@H](CO)N2`, the viability index under setting [1] is 1.06 ± 0.045.

As for `C[C@@H]1CCCCO[C@H](CN(C)C(=O)NC2CCCCC2)[C@@H](C)CN([C@H](C)CO)C(=O)c2cc(N(C)C)ccc2O1`, the viability index under setting [1] came to 1.14 ± 0.11.

On to `O=C(Nc1ccccc1)N1CC(=O)N2[C@H](CO)[C@H](c3ccc(C#CC4CCCCC4)cc3)[C@@H]2C1`, for which the viability index under setting [1] came to 0.96 ± 0.031.

Regarding `Cc1noc(C)c1NC(=O)N(C)C[C@@H]1OCc2ccccc2-c2c(n(C)c3ccccc23)C(=O)N([C@@H](C)CO)C[C@H]1C`, under setting [1], the viability index turned out to be 1.02 ± 0.1.

Under setting [1], `Cc1noc(C)c1NC(=O)N(C)C[C@@H]1Oc2cc(C#CCN(C)C)ccc2S(=O)(=O)N([C@@H](C)CO)C[C@H]1C` registered a viability index of 0.947 ± 0.18.

Turning to `CC(C)C#Cc1ccc([C@H]2[C@@H](CO)N3C(=O)CN(C(=O)c4ccc5c(c4)OCO5)C[C@@H]23)cc1`, the viability index under setting [1] is 1.03 ± 0.021.

Under setting [1], `CNC[C@H]1Oc2c(NS(=O)(=O)c3ccc(Cl)cc3)cccc2C(=O)N([C@@H](C)CO)C[C@H]1C` gave a viability index of 1.01 ± 0.034.

For the molecule `O=C(C[C@@H]1CC[C@@H]2[C@H](COC[C@H](O)CN2C(=O)c2cc(Cl)cc(Cl)c2)O1)N1CCc2ccccc2C1`, under setting [1], the viability index is 1.032 ± 0.0059.

Take `C[C@H](CO)N1C[C@H](C)[C@H](CN(C)C(=O)c2cc(Cl)cc(Cl)c2)OCc2ccccc2-c2ccccc2C1=O`: the viability index under setting [1] is 1.04 ± 0.066.

In turn, `Cc1ccc(OC(=O)N(C)C[C@@H]2OCc3ccccc3-c3ccccc3C(=O)N([C@H](C)CO)C[C@H]2C)cc1` gave a viability index under setting [1] of 0.834 ± 0.091.

`C[C@@H]1CN([C@@H](C)CO)C(=O)c2ccccc2-c2ccccc2CO[C@H]1CN(C)C(=O)c1cc(Cl)cc(Cl)c1` displayed a viability index under setting [1] of 0.937 ± 0.19.

The molecule `C[C@@H]1CN([C@H](C)CO)C(=O)c2ccccc2-c2ccccc2CO[C@@H]1CN(C)Cc1ccc(Oc2ccccc2)cc1` returned a viability index under setting [1] of 1.028 ± 0.0055.

Regarding `Cc1ccc(OC(=O)N(C)C[C@@H]2OCc3ccccc3-c3ccccc3C(=O)N([C@@H](C)CO)C[C@H]2C)cc1`, under setting [1], the viability index came out at 0.88 ± 0.0063.

Regarding `Cc1ccc(OC(=O)N(C)C[C@@H]2OCc3ccccc3-c3ccccc3C(=O)N([C@H](C)CO)C[C@@H]2C)cc1`, the viability index under setting [1] came out at 0.993 ± 0.036.

Regarding `C[C@@H]1CN([C@H](C)CO)C(=O)c2ccccc2-c2ccccc2CO[C@@H]1CN(C)C(=O)c1cc(Cl)cc(Cl)c1`, the viability index under setting [1] was determined as 0.8517 ± 0.003.

`C[C@@H]1CN([C@@H](C)CO)C(=O)c2ccccc2-c2ccccc2CO[C@@H]1CN(C)Cc1ccc(Oc2ccccc2)cc1` had a viability index under setting [1] of 0.871 ± 0.0091.

Consider `C[C@H](CO)N1C[C@H](C)[C@@H](CN(C)Cc2ccc(Oc3ccccc3)cc2)OCc2ccccc2-c2ccccc2C1=O`, for which, under setting [1], the viability index is 0.801 ± 0.016.

On to `O=C(c1ccncc1)N1CC2(C1)[C@H](c1ccccc1)[C@@H](CO)N2CC1CC1`, for which the viability index under setting [1] turned out to be 1.08 ± 0.016.

Under setting [1], `Cc1noc(C)c1NC(=O)Nc1ccc2c(c1)C(=O)N([C@@H](C)CO)C[C@@H](C)[C@@H](CN(C)Cc1ccc3c(c1)OCO3)OCCCC[C@@H](C)O2` had a viability index of 1.15 ± 0.058.

Under setting [1], `O=C(c1ccccn1)N1C[C@H]2[C@@H](c3ccccc31)[C@@H](CO)N2C(=O)Nc1ccccc1Cl` returned a viability index of 1.05 ± 0.026.

With `CCS(=O)(=O)Nc1ccc2c(c1)C(=O)N(C)[C@@H]1CC[C@H](CC(=O)N[C@@H]3CCN(Cc4ccccc4)C3)O[C@@H]1CO2`, under setting [1], the viability index amounted to 1.05 ± 0.04.

The molecule `O=S(=O)(c1cccc(F)c1)N1CC[C@H]2[C@H](CO)Nc3ccc(C#Cc4ccccc4F)cc3[C@H]21` returned a viability index under setting [1] of 1.1 ± 0.012.

`COc1ccc(CN(C)C[C@@H]2Oc3ccc(NC(=O)Nc4ccc5c(c4)OCO5)cc3CC(=O)N([C@H](C)CO)C[C@@H]2C)cc1` came in with a viability index under setting [1] of 0.983 ± 0.077.

Consider `COc1ccc2c3c([C@H](CO)N(C[C@]33CN(C3)S(=O)(=O)c3cn(C)cn3)C(=O)Nc3ccc(F)cc3)n(C)c2c1`, for which, under setting [1], the viability index is 1.114 ± 0.0043.

Under setting [1], `COc1ccc(NC(=O)N(C)C[C@H]2Oc3ccc(NC(=O)Nc4cccc5ccccc45)cc3CC(=O)N([C@H](C)CO)C[C@@H]2C)cc1` gave a viability index of 0.968 ± 0.027.

For `COc1ccccc1-c1ccc([C@@H]2[C@@H](C#N)N(C(=O)c3cccnc3)[C@@H]2CO)cc1`, under setting [1], the viability index came to 1.06 ± 0.063.

The molecule `CN(C)CC(=O)N1[C@H](C#N)[C@H](c2ccccc2-c2ccccc2F)[C@@H]1CO` registered a viability index under setting [1] of 1.1 ± 0.066.

`O=C(C[C@H]1CC[C@H]2[C@@H](COC[C@@H](O)CN2S(=O)(=O)c2ccc(F)cc2)O1)NCCN1CCCCC1` showed a viability index under setting [1] of 1.01 ± 0.12.

Under setting [1], `COc1ccccc1C#Cc1ccc([C@H]2[C@H]3CN(C(=O)C4CCC4)CCCCN3[C@H]2CO)cc1` displayed a viability index of 0.971 ± 0.013.

Regarding `COc1ccccc1C#Cc1ccc([C@@H]2[C@@H](CO)N3CCCCN(CCC(F)(F)F)C[C@H]23)cc1`, the viability index (library set: Broad Institute Blood Stage) was determined as 0.759 ± 0.06.

`OC[C@@H]1[C@@H](c2ccc(C#Cc3ccccc3F)cc2)[C@H]2CN(CC3CCOCC3)CCCCN12`: the viability index under setting [1] is 0.852 ± 0.021.

In turn, `OC[C@H]1[C@@H](c2ccc(C#Cc3ccccc3F)cc2)[C@H]2CN(CC3CCOCC3)CCCCN21` returned a viability index under setting [1] of 0.938 ± 0.011.

In the case of `OC[C@H]1[C@H](c2ccc(C#Cc3ccccc3F)cc2)[C@@H]2CN(CC3CCOCC3)CCCCN12`, under setting [1], the viability index amounted to 0.8726 ± 0.0019.

Under setting [1], `COc1ccccc1C#Cc1ccc([C@@H]2[C@H](CO)N3CCCCN(C(=O)C4CCC4)C[C@@H]23)cc1` gave a viability index of 0.967 ± 0.025.

For the origin of these results see the supplement of paper PMC4723716.
